Assay outcomes from PubChem BioAssay.
The entries come from a sample that favours hits as a whole.
YopH PTP inh – blocks Yersinia enterocolitica YopH tyrosine phosphatase; inhibition, % (concentration not given with the values); fluorescence Ex485/Em525; 140,000 compounds, 0.16% hits; AID 898; in the data active = inhibition above about 50%
RmlCD inh 1536 – inhibitors of Mycobacterium tuberculosis RmlC and RmlD coupled enzymes; AID 1533; 160,000 compounds, 0.03% hits; RmlC+RmlD coupled enzyme assay, percent inhibition; primary screen in compound mixtures; P9WH09+P9WH11; inhibition, % at 3.6 µM; in the data active = inhibition mostly above about 34%, no sharp cut-off
Target sequence (P9WH09 whole entry, looked up): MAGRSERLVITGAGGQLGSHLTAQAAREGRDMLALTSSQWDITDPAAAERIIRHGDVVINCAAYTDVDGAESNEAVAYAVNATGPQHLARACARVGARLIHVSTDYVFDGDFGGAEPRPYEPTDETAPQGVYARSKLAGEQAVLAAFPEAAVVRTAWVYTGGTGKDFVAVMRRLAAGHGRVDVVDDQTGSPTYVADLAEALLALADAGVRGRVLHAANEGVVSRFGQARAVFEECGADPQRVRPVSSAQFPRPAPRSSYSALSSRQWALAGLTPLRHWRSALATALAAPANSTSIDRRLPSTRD
Target sequence (P9WH11 whole entry, looked up): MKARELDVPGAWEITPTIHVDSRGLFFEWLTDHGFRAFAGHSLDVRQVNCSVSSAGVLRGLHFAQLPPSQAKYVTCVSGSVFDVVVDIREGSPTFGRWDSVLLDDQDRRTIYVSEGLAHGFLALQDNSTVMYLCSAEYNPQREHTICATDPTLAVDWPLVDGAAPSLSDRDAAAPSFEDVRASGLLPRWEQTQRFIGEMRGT
Large screens that a line does not name were inactive.

N#CC1=C(N)OC2=C(C(=O)CCC2)[C@]12C(=O)N(CC(N)=O)c1ccccc12	none (no result: RmlCD inh 1536)
COc1ccc(/C=N/NC(=O)C(C)n2cnc3ccccc3c2=O)cc1OC (configuration not stated)	YopH PTP inh 67.2 (no result: RmlCD inh 1536)
O=P(COCCOCCOCCOCP(=O)(c1ccccc1)c1ccccc1)(c1ccccc1)c1ccccc1	none (no result: YopH PTP inh)
NC(=O)c1ccc(N=Cc2ccc([N+](=O)[O-])s2)cc1	YopH PTP inh 92.0 (no result: RmlCD inh 1536)
O=C(COC(=O)/C=C/c1ccc([N+](=O)[O-])cc1)NCc1ccccc1	none
CCN(CC)c1cc(C)c2cc(NC(=O)c3ccc(Br)o3)ccc2n1	none (no result: RmlCD inh 1536)
O=C(c1ccc(Cl)cc1)[C@@H]1[C@@H]2C(=O)N(c3ccc(Cl)cc3)C(=O)[C@@H]2C2c3ccccc3C=NN21 (some centres not stated)	none
O=C(CSc1nnc(-c2ccncc2)n1-c1ccc(F)cc1)NNC(=O)c1cccc(O)c1	none (no result: RmlCD inh 1536)
Cc1ccc(NC(=S)N/N=C/c2ccc([N+](=O)[O-])s2)cc1	none
CC(=O)[C@@H]1[C@@H]2C(=O)N(Cc3ccccc3)C(=O)[C@@H]2C2c3ccccc3C=CN21 (some centres not stated)	none
CCCOc1ccc2oc(=O)c3c(c2c1)CCCN3C(=O)CN1CCCC(C(=O)OCC)C1 (configuration not stated)	none
CCN(CC)CCCNC(=O)Cc1c(C(=O)O)n(C)c2ccccc12	YopH PTP inh 52.1
COc1cccc(-c2nc(CS(=O)(=O)CC(=O)N3CCc4ccccc4C3)c(C)o2)c1	YopH PTP inh 80
C1CCc2nc3c(nc2C1)CCCC3	none (no result: YopH PTP inh)
N#Cc1cn(Cc2ccccc2)c2ccccc12	none
CCOc1cc(CNc2ccc(N3CCCC3)cc2)cc(Cl)c1OC	YopH PTP inh 74 (no result: RmlCD inh 1536)
O=C(/C=C/c1ccc([N+](=O)[O-])cc1)OCC(=O)N1c2ccccc2Sc2ccccc21	YopH PTP inh 53.1
COc1ccc(-n2c(NC(=O)c3ccco3)c(C#N)c3nc4ccccc4nc32)cc1	YopH PTP inh 90.3
CCOC(=O)C1=C(C)NC2(O)c3ccccc3C(=O)C12O (configuration not stated)	YopH PTP inh 67.6
CCn1c(C)nc2cc(C(=O)N/N=C/c3ccc(OC)cc3)ccc21	none (no result: YopH PTP inh)
COc1ccc(-n2c(=O)c3ccccc3n(CC(=O)NCc3ccco3)c2=O)cc1	none (no result: YopH PTP inh)
COc1ccc(N2C(=O)[C@@H]3[C@H](C2=O)[C@H]2c4ccccc4C=CN2[C@@H]3C(=O)Nc2ccccc2)cc1	none
CNC(=S)N/N=C/c1cc(Br)cc(Br)c1O	none
CN(CCC#N)C(=O)CC1(Cc2ccccc2)CCOC(C)(C)C1 (configuration not stated)	none (no result: YopH PTP inh)
COc1cc(CNc2ccc(N3CCCC3)cc2)cc(Cl)c1OC	none (no result: YopH PTP inh)
C=CCC(CC=C)(NC(=O)c1ccccc1C(=O)O)c1ccccc1	none
Cc1nc2c(c(=O)n1CCC1=CCCCC1)c1nc3ccccc3nc1n2/N=C/c1ccccc1	RmlCD inh 1536 33.7
Cc1ccc(C(=O)O)cc1N=Cc1cc(Br)cc(Br)c1O	RmlCD inh 1536 45
CCOc1cc(C(=O)Nc2ccncc2)cc(OCC)c1OCC	none (no result: YopH PTP inh)
Oc1ccc(C=Nc2cccc3ncccc23)c(O)c1	none
COc1ccc(NC(=O)N2CCCC(C(=O)NC(C)C)C2)cc1 (configuration not stated)	none (no result: RmlCD inh 1536)
O=C(CNC(=S)N(Cc1ccccc1)Cc1cccnc1)NC1CCCCC1	none
COC(=O)c1nn(-c2ccccc2)c(Sc2ccc(Br)cc2)c1/C=N/O	none
CCn1c(C)nc2cc(C(=O)N/N=C(\C)c3ccc(OC)cc3O)ccc21	RmlCD inh 1536 37 (no result: YopH PTP inh)
O=[N+]([O-])c1ccc(C=Nc2ccc(Cl)c([N+](=O)[O-])c2)s1	none (no result: YopH PTP inh)
CCN(CC)CCNC(=O)Cc1c(C(=O)O)n(C)c2ccccc12	none (no result: RmlCD inh 1536)
Cc1cc(N)n(-c2ccc(S(N)(=O)=O)cc2[N+](=O)[O-])n1	none (no result: YopH PTP inh)
COc1ccc(-c2nc(C#N)c(NCCCN3CCOCC3)o2)cc1	none
COc1ccc(/C=N/NC(=O)c2ccc(O)cc2O)cc1CSc1ccccn1	none
COc1ccccc1NC(=O)N1CCC(C(=O)c2ccc(F)cc2)CC1	YopH PTP inh 56.0
CCc1ccc(S(=O)(=O)/N=C2/C=C(Sc3ncn[nH]3)C(=O)c3ccccc32)cc1	YopH PTP inh 93
CC1CCN(CCC(=O)N2CCCc3c2c(=O)oc2ccc(O)cc32)CC1	YopH PTP inh 61.2
CCCc1[nH]nc2c1C(c1ccccc1OCC)C(C#N)=C(N)O2 (configuration not stated)	none
N#Cc1nc(-c2cccs2)oc1NCCCN1CCOCC1	YopH PTP inh 51.2
COc1ccc(CCNC(=O)CN2C(=O)c3ccccc3S2(=O)=O)cc1OC	none
N#Cc1ccccc1Cn1cc(C#N)c2ccccc21	YopH PTP inh 50.6 (no result: RmlCD inh 1536)
CCOc1ccccc1C1C(C#N)=C(N)Nc2onc(-c3ccccc3)c21 (configuration not stated)	YopH PTP inh 65.2 (no result: RmlCD inh 1536)
CCN(CC)S(=O)(=O)c1ccc(N=Cc2c(C)c(C#N)c(=O)n(C)c2O)cc1	none
CCOC(=O)N1CCN(c2cc(NCCC(=O)O)c3c4c(onc24)-c2ccccc2C3=O)CC1	YopH PTP inh 87
C#CCn1cc(/C=N/Nc2nc3ccccc3[nH]2)c2ccccc21	none (no result: RmlCD inh 1536)
O=C(c1ccco1)[C@@H]1[C@@H]2C(=O)N(c3ccc(Br)cc3)C(=O)[C@@H]2C2c3ccccc3C=CN21 (some centres not stated)	YopH PTP inh 88.0 (no result: RmlCD inh 1536)
COc1ccc(Cc2noc(CN(C)CC(O)c3ccccc3)n2)cc1OC (configuration not stated)	none (no result: YopH PTP inh)
Cc1cc(C)cc(N=Cc2ccc([N+](=O)[O-])s2)c1	YopH PTP inh 86.3
O=C(CSc1ncccc1C(=O)O)NC12CC3CC(CC(C3)C1)C2	none (no result: YopH PTP inh)
COc1ccccc1N1CC(C)(C)C(=O)N(C(=O)c2c(F)cccc2Cl)C1=S	none (no result: YopH PTP inh)
COC(=O)c1ccc(NC(=O)C2C3CCC(C3)C2C(=O)O)cc1 (configuration not stated)	none (no result: RmlCD inh 1536)
Cc1ccc(CSCCNC(=O)CN2C(=O)c3ccccc3S2(=O)=O)cc1	YopH PTP inh 56 (no result: RmlCD inh 1536)
COCCOC(=O)C1=C(C)NC2(O)c3ccccc3C(=O)C12O (configuration not stated)	none (no result: YopH PTP inh)
Cc1ccc(SCCC(=O)Nc2ccc(Br)c(C)c2)cc1	none
Cc1c(Br)cc(C(=O)OC2CCN(C)CC2)c(C)c1C	YopH PTP inh 54
CC(=O)[C@@H]1[C@@H](C(=O)c2ccc(C)cc2)[C@]2(C(=O)Nc3ccccc32)[C@H]2C=Cc3cc(F)ccc3N12	none
CNC(=O)COC(=O)c1cc(-c2ccco2)nc2ccccc12	RmlCD inh 1536 37.1 (no result: YopH PTP inh)
Cc1ccc(NC(=O)CCC(=O)NNC(=O)NC2CCCCC2)c(C)c1	none (no result: YopH PTP inh)
O=C(O)CCCNc1cc(N2CCC3(CC2)OCCO3)c2noc3c2c1C(=O)c1ccccc1-3	none
CCCCCCCC1=CC2=CC(=O)C(C)(OC(C)=O)C(=O)C2=CN1CCc1ccccc1 (configuration not stated)	YopH PTP inh 50.4 (no result: RmlCD inh 1536)
Cc1ccc(N2C(=O)[C@@H]3[C@H](C2=O)C2c4ccccc4C=CN2[C@@H]3C(=O)c2ccco2)cc1 (some centres not stated)	YopH PTP inh 92
COc1ccc(/C=N/NC(=O)CCn2cnc(-c3ccccc3)c2-c2ccccc2)cc1OC	none
CC(=O)/C=C(\C)N=Nc1c(O)[nH]c2ccccc12	none (no result: YopH PTP inh)
Cc1ccc(NC2=C(NCCO)C(=O)c3ccccc3C2=O)cc1	YopH PTP inh 89.1
CCOC(=O)C1=C(C)N[C@@]2(O)c3ccccc3C(=O)[C@@]12O	none
Cc1ccc(N(CC(=O)NCCSc2ccccn2)S(C)(=O)=O)cc1	none (no result: YopH PTP inh)
COc1cccc(-c2nc(CS(=O)(=O)CC(=O)N3CCN(C)CC3)c(C)o2)c1	none
O=c1[nH]c(Nc2ccc(F)cc2)cc2ccccc12	YopH PTP inh 90.3
CC(=O)Nc1ccc(NC2=C(Cl)C(=O)c3ccccc3C2=O)cc1	none (no result: YopH PTP inh)
